In all, about 2,300 compounds went through this assay and about 1,500 (65%) were called active. So high a share suggests a set chosen from earlier hits. The list shows a part of the results. Potency and affinity values are given separately. Values without a mark were called inactive. The rule behind the calls is not given here.
Assay: replicating M. tuberculosis growth inhibition, dose response, non-replicating M. tuberculosis project, H37Rv (AID 492952);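 note: Mycobacterium tuberculosis grown in culture; growth inhibition read after a week of incubation; 0% = bacteria alone untreated and 100% = bacteria with high antibiotic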
Details: series mostly up to 50 µM; inhibition: at the top concentration

| SMILES | inhibition |
| --- | --- |
| CC1CC(C)CN(CCOCCSc2ccc(Cl)cc2)C1 (centres undefined) | -2.64% |
| Clc1ccc(CN2C3=NCCCN3c3ccccc32)cc1 | 11.8% |
| COc1ccc(C(=O)CCS(=O)(=O)c2ccc(C)cc2)cc1OC | -4.02% |
| O=C1CC(=O)CC(c2ccccc2)C1 | 0.32% |
| CCN1CCC(=NNC(=O)c2ccco2)CC1 | 1.09% |
| O=C(NCc1nnc(SC/C=C/c2ccccc2)o1)c1ccco1 | 0.23% |
| Cc1occc1C(=O)N/N=C/C(Br)=C\c1ccccc1 | -2.05% |
| O=C(Nc1nnc(COc2ccc(Cl)cc2)s1)c1ccco1 | 9.9% |
| CC1=NN(C(=O)CCCc2ccccc2)C(O)(C(F)(F)F)C1 (centres undefined) | -6.38% |
| Cc1cc(C)cc(OC(=O)c2cccnc2)c1 | 12.7% |
| Cc1n[nH]c(C)c1CCNC(=O)C1CCC(=O)N(Cc2ccccc2F)C1 (centres undefined) | 0.57% |
| COc1ccc2c3c(cccc13)OCC2=O | 7.98% |
| O=C1/C(=C/c2cccs2)COc2ccccc21 | -3.45% |
| S=C1NC2(CCCC2)N=C1c1ccccc1 | 0.5% |
| CCOC(=O)Nc1cccc(OCC(=O)Nc2ccc(OC)cc2OC)c1 | 2.31% |
| CCOc1ccc(C(=O)N/N=C(/C)C2C(=O)c3ccccc3C2=O)cc1 | 5.16% |
| NC(=O)COc1ccc2cc(-c3ccc(F)cc3)c(=O)oc2c1 | 25.7% |
| CCOc1c(OC(C)=O)ccc(/C=C2\N=C(SCC)SC2=O)c1[N+](=O)[O-] | -1.38% |
| COc1ccc(-c2nnc(SCC(C)C)o2)cc1 | 8.57% |
| Brc1ccc(CSc2nnc(-c3ccco3)o2)cc1 | 11.7% |
| O=[N+]([O-])c1ccc(CSc2nnc(-c3cccnc3)o2)cc1 | 1.02% |
| Cc1ccc(CSc2nnc(-c3cccnc3)o2)cc1 | 21.8% |
| O=C1CC(N2CCC(C(=O)N3CCCCC3)CC2)C(=O)N1 (centres undefined) | 3.54% |
| C#CCSc1nnc(-c2ccc(O)cc2)o1 | 8.68% |
| CC(C)c1ccc(OCC(=O)NCc2ccccc2)cc1 | 2.92% |
| O=C(NCc1ccc(F)cc1)c1cnccn1 | 0.88% |
| Cc1cc(Br)ccc1OCCCCN1CCCCC1 | -4.62% |

| SMILES | inhibition |
| --- | --- |
| COc1ccc(Cc2nnc(-c3ccccc3)o2)cc1 | -3.41% |
| O=C(c1ccc(-c2ccc([N+](=O)[O-])cc2)o1)N1CCN(S(=O)(=O)c2cccs2)CC1 | 13.8% |
| Cc1ccc2[nH]c3c(c2c1)CCCC3NCCO (centres undefined) | 0.98% |
| COCCCn1c(=NC(=O)c2ccccc2)c(C#N)cc2c(=O)n3cccc(C)c3nc21 | -4.13% |
| Cc1cc(Cl)ccc1NNC(=O)c1c(C)noc1C | -4.83% |
| CCOC(=O)c1ccsc1NC(=O)CCS(=O)(=O)c1ccccc1 | 15.4% |
| CCOC(=O)c1sc(NC(=O)CCN2CCOCC2)c(C(=O)OCC)c1C | -5.07% |
| CC1(C)CC(=O)C=C(Nc2ccccc2N)C1 | -4.13% |
| Cc1ccc(Sc2ncccc2N)cc1 | 3.16% |
| Nc1ccc(Nc2ccccc2)cc1 | 7.38% |
| CN(C)/C=C1/C(=O)N(c2ccc([N+](=O)[O-])cc2)N=C1c1ccccc1 | 13.5% |
| Cc1cc2cc(CNC(=O)C3CCCC3)ccc2n1C | 7.86% |
| CC1(C)Oc2ccc(NC(=O)C3COc4ccccc4O3)cc2O1 (centres undefined) | 6.53% |
| S=C(Nc1ccc2c(c1)OCO2)Nc1ccc2c(c1)OCO2 | -3.44% |
| O=C(c1ccccc1)n1c(=O)c(F)cn(COCCBr)c1=O | 17.5% |
| O=C(CCc1ccccc1F)N1CCN(c2ccccc2)CC1 | 5.47% |
| COc1ccc([N+](=O)[O-])c(S(=O)(=O)c2ccc(Cl)cc2)n1 | 5.39% |
| CCOC(=O)N1CCC(NS(=O)(=O)c2cc3c(cc2Cl)NC(=O)CO3)CC1 | 1.04% |
| O=C(Nc1sc2c(c1C(=O)O)CCCC2)c1ccc(F)cc1 | 23.8% |
| O=C(Nc1ncc2c(n1)-c1ccccc1OC2)c1ccc(F)cc1 | -4.04% |
| O=C(Cc1ccccc1)Nc1ccc(C(=O)NCC2COc3ccccc3O2)cc1 (centres undefined) | 0.05% |
| O=C(CCc1ccccc1)N/N=C/c1cc(Br)ccc1O | 2.75% |
| COc1ccc(N/N=C/c2c(C(=O)O)ccc3ccccc23)cc1 | 2.17% |
| O=C(Nc1nccs1)c1ccc(Br)cc1 | 0.57% |
| CC(C)c1nnc(NC(=O)c2sc3ccccc3c2Cl)s1 | 21% |
| C=C1Cn2c(nnc2-c2ccc(Cl)cc2)S1 | -4.15% |
| COc1ccc(N=N/C(=C\O)C(=O)c2ccco2)cc1 | 4.59% |

| SMILES | inhibition |
| --- | --- |
| Clc1ccc(Cc2nnc(-c3cccs3)o2)cc1 | 4% |
| COCc1[nH]nc2c1C(c1sccc1C)C(C#N)=C(N)O2 (centres undefined) | -5.55% |
| Cc1cccc(NC(=O)COC(=O)c2cc3ccccc3oc2=O)c1 | 7.86% |
| O=C(COC(=O)c1cc2ccccc2oc1=O)Nc1ccc(F)cc1F | 4.18% |
| O=C(NCc1ccccc1)c1cc2ccccc2oc1=O | 3.25% |
| Cc1cccc(NC(=O)c2cc3ccccc3oc2=O)c1 | 20.2% |
| NNC(=O)CNC(=O)C12CC3CC(CC(C3)C1)C2 | -2.33% |
| COc1ccc(OC(=O)C(C)N2C(=O)c3ccccc3C2=O)cc1 (centres undefined) | 1.98% |
| COc1ccc2c(c1)C(=C(C#N)C#N)C(=O)N2CCc1ccccc1 | 19.6% |
| CCN1/C(=C(\O)c2ccccc2)C(=O)c2ccccc2S1(=O)=O | 10.2% |
| Cc1cccc2nc(CSc3nc4cc([N+](=O)[O-])ccc4s3)cn12 | 3.56% |
| CC(C)CN1C(=O)CC(Sc2ccccc2C(=O)O)C1=O (centres undefined) | -4.69% |
| COc1cc(CNC2CCCC2)cc(Cl)c1OCc1ccc(F)cc1 | 6.76% |
| COc1ccc(CCCC(=O)NCc2ccccc2)cc1C | 2.81% |
| NC(=O)C1(N2CCCCC2)CCN(C2CC(=O)N(CCc3ccccc3)C2=O)CC1 (centres undefined) | -4.99% |
| CCCCCCOc1ccc(C(=O)O)cc1C#N | -1.62% |
| O=C(NCc1ccco1)c1nc2ccccc2s1 | 2.82% |
| CC(C)(C)CC(=O)NC(=S)NCc1ccco1 | -5.48% |
| COc1ccc(S(=O)(=O)N(C(C)=O)c2ccc(OC(C)=O)c3ccccc23)cc1[N+](=O)[O-] | 16.4% |
| Cc1nc2scc(-c3ccccc3)c2c(=O)o1 | 5.68% |
| CCOC(=O)c1ccc(NC(=O)CCSCCc2ccccn2)cc1 | 0.82% |
| CCOC(=O)c1ccc(NC(=O)NS(=O)(=O)c2ccc(C)cc2)cc1 | 3.68% |
| Cc1ccc(CCC(=O)Nc2ccc([N+](=O)[O-])cc2)o1 | 2.46% |
| O=C(NNc1ccc([N+](=O)[O-])cc1)C1CC2CCCC(C1)C2=O (centres undefined) | 4.15% |
| CC(NC(=O)c1cccc(F)c1)C1CC2CCC1C2 (centres undefined) | -1.67% |

Reference: PubChem BioAssay AID492952 (Southern Research Specialized Biocontainment Screening …, 2010)
